# According to the supplement of paper PMC10646978:
# ± gives the standard deviation.
# Assays:
# Conditions in all cases: modulator concentration 10 µM
# [1] = tested on: RAW-Dual (murine macrophage reporter line); test: NF-kB reporter (SEAP) activity fold change vs agonist alone; higher = enhanced NF-kB activity
# Procedure, shortened: (§1)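 Compound reached 10 μM final in each well by pin transfer, onto RAW-Dual murine macrophage reporter cells seeded at 50 000 per well in 384-well plates. After 1 hour at 37 °C, the cells were stimulated overnight with a PRR agonist. SEAP in the supernatant was read with QUANTI-Blue at 620 nm absorbance for NF-κB, and Lucia luciferase was read with QUANTI-Luc luminescence for IRF. Each signal was turned into fold change against the mean agonist-only control on the same plate, and two replicate plates were averaged with propagated errors.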
# [2] = tested on: RAW-Dual (murine macrophage reporter line); test: IRF reporter (Lucia luciferase) activity fold change vs agonist alone; higher = enhanced IRF activity
# Procedure, shortened: as §1
# [3] = tested on: RAW-Dual (murine macrophage reporter line); test: viability score (confluency relative to resting cells, overnight) (fraction); higher = more viable, active = viable (0.7 or more)
# Procedure, shortened: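 RAW-Dual macrophages in 384-well plates were incubated overnight with compound, final concentration 10 μM. Confluency images from IncuCyte were processed in IncuCyte software into two masks covering all imaged wells. The viability score is each well's confluency relative to resting cells, and a compound met the cutoff when both masks exceeded 70% of resting cells.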
# [4] = agonist: CpG ODN 1826 0.5 ug/mL
SMILES,"NF-kB reporter [1, 4]",NF-kB reporter ([1]; agonist: LPS 0.1 ug/mL),NF-kB reporter ([1]; agonist: MPLA […]),IRF reporter ([2]; agonist: 3'3'-cGAMP 10 ug/mL),IRF reporter ([2]; agonist: LPS 0.1 ug/mL),IRF reporter ([2]; agonist: MPLA […]),viability score [3]
COc1ccc(S(=O)(=O)NCc2ccnc(-c3ccncc3)c2)cc1Cl,0.831 ± 0.098,1.06 ± 0.1,0.964 ± 0.16,0.388 ± 0.02,0.969 ± 0.07,1.11 ± 0.11,0.999 (active)
COc1ccc(CC(=O)N2CCC(N3CCC(OC)CC3)CC2)cc1OC,0.965 ± 0.063,1.09 ± 0.087,0.893 ± 0.041,0.949 ± 0.05,1.02 ± 0.11,1.08 ± 0.35,0.974 (active)
Cc1ccc(S(=O)(=O)n2nnc3ccccc32)cc1C,1.07 ± 0.11,1.04 ± 0.092,0.991 ± 0.034,0.928 ± 0.059,0.982 ± 0.14,1 ± 0.23,1 (active)
N#Cc1ccnc(N2C(=O)CC[C@H]2C(=O)N(c2cncc(F)c2)[C@H](C(=O)NC2CC(F)(F)C2)c2ccccc2Cl)c1,1.26 ± 0.3,1.04 ± 0.07,1.26 ± 0.08,1.09 ± 0.055,1.28 ± 0.2,1.17 ± 0.12,1 (active)
Cc1ccc(C=NN=C(c2ccccc2)c2ccccc2)o1,0.796 ± 0.061,0.988 ± 0.076,1.05 ± 0.15,0.61 ± 0.028,0.975 ± 0.098,1.07 ± 0.2,1.02 (active)
Cc1ccc(S(=O)(=O)Nc2c3ccccc3c(O)c3c4c(oc23)CC(C)(C)CC4=O)cc1,0.938 ± 0.075,1.04 ± 0.067,0.935 ± 0.058,0.842 ± 0.05,1.29 ± 0.14,1.02 ± 0.16,1.01 (active)
Cc1ccc(S(=O)(=O)N=C(Nc2ccc([N+](=O)[O-])cc2)c2ccccc2)cc1,1.06 ± 0.075,1.13 ± 0.074,0.928 ± 0.06,0.958 ± 0.032,1.39 ± 0.32,1.22 ± 0.16,1 (active)
Cc1cccc(OCCn2cc(C=Nn3cnnc3)c3ccccc32)c1,1.4 ± 0.11,1.12 ± 0.095,1.31 ± 0.13,0.992 ± 0.059,1.23 ± 0.11,1.5 ± 0.24,0.975 (active)
Cc1cc(C(=O)N2CCC(Oc3cccc4cccnc34)CC2)c(C)o1,1.1 ± 0.073,1.1 ± 0.12,0.81 ± 0.066,1.02 ± 0.092,1.07 ± 0.15,1.07 ± 0.23,1.01 (active)
O=C(O)c1nn(-c2ccccc2)c(=O)c2ccccc12,1.12 ± 0.13,1.1 ± 0.099,1.03 ± 0.027,0.955 ± 0.034,0.953 ± 0.086,0.953 ± 0.26,1 (active)
CCOC(=O)C1=C(C)NC(C)=C(C(=O)OCC)C1c1ccc(N(C)C)cc1,1.14 ± 0.13,1.07 ± 0.071,1.24 ± 0.069,0.855 ± 0.16,1.04 ± 0.095,0.94 ± 0.24,0.996 (active)
CC1CCC2C(C)(CO)C(O)CCC2(C)C12CCC(CO)(CCO)O2 (centres undefined),0.983 ± 0.073,0.945 ± 0.049,1.02 ± 0.033,0.99 ± 0.11,0.949 ± 0.048,0.952 ± 0.076,1 (active)
